BRCA1 expr act: BRCA1 expression activation; MCF7-BRCA1-FFLuc reporter, luminescence, 48 h; response scale: scaled: vehicle 0%, 10 µM genistein 100%; Potency, µM (titrated, usually from 46.1 µM), most hits filed as activators; 380,000 compounds, 1.1% hits; AID 624202; further: nearly all actives have a fitted effect of over 80% in size
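MCF7-BRCA1-FFLuc cells, 2000/well in phenol-red-free MEM, attached 2 h then treated 48 h at 37 C. Luciferase luminescence read 15 min after reagent; normalized to genistein maximum activation (10microM) and DMSO, concentration-response fitted.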
a7 integrin act: activators of alpha7 integrin expression for muscular dystrophy. alpha7betagal myoblasts, beta-gal FDG fluorescence, 48 h. Potency, µM (titrated, usually from 38.3 µM), most hits filed as activators. 350,000 compounds, 0.064% hits; further: nearly all actives have a fitted effect of over 60% in size
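Alpha7betagal+/- myoblasts (passage 13) were plated 16-24 hr, then exposed to compounds (1:260 dilution of DMSO stock) for 48 hours at 37C. After MPER lysis, β-galactosidase reporter activity was read as FDG fluorescence (ex 480/em 540) after 30 minutes.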
Anesthetic bind: binds horse apoferritin like a general anesthetic. P02791. apoferritin/1-aminoanthracene competitive binding, fluorescence. Potency, µM (top dose mostly 77.5 µM), actives largely listed as inhibitors. 350,000 compounds, 0.074% hits; further: nearly all actives have a fitted effect of over 20% in size
Target sequence (P02791 2-175 limits assumed): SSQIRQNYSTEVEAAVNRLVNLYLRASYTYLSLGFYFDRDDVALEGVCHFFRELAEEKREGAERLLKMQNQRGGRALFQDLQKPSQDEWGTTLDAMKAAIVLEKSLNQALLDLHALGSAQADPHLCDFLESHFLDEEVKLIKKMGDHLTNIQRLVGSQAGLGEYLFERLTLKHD
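In PBS, apoferritin at 10 uM is loaded with 1-AMA from a 50% saturated solution. After 10 min of compound exposure at ambient temperature, reduced 535 nm fluorescence indicates probe displacement.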
IL2 activator: IL-2 activation; activation, % (series mostly up to about 46 µM); IL-2 activation reporter assay, cell-based qHTS; stimulated with anti-CD3/CD4/CD28 beads; in transgenic mouse T cells; 360,000 compounds, 0.065% hits; in the data active means activation above about 50%; inconclusive means mostly about 30% to 49%
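EGFP and DsRed fluorescence is measured by plate cytometry in unstimulated transgenic mouse T cells exposed to compound for 60 minutes, then stimulated 18 hours at 37 degrees C with anti-CD3/anti-CD4 beads plus anti-CD28.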
PKM2 activator: activators of human pyruvate kinase M2; P14618; purified PKM2, Kinase-Glo ATP luminescence, activation; response scale: 0% is enzyme alone, no compound; Potency, µM (highest dose often 57.5 µM), usual class: activators; 260,000 compounds, 0.34% hits; further: nearly all actives have a fitted effect of over 55% in size
Target sequence (P14618 whole entry, looked up): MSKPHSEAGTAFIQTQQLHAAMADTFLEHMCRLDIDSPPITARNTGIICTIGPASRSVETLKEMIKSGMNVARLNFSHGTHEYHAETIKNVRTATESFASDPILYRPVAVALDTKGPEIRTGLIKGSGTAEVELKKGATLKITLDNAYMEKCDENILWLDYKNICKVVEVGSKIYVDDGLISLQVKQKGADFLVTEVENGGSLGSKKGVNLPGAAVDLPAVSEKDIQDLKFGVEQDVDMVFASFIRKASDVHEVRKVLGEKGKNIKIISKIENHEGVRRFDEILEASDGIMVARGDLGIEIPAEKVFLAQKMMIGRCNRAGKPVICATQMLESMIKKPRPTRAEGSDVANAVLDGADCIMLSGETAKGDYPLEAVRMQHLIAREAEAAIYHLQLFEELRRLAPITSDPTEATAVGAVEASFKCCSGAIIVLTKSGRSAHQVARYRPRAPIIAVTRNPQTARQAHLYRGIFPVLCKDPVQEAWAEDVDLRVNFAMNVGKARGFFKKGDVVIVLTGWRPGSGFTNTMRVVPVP
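Kinase-Glo luminescence reports ATP generated from ADP (0.1 mM) and PEP (0.5 mM) by purified hPK-M2 after 1 h at room temperature, pH 7.2 imidazole buffer; intermediate enzyme activity allows detecting inhibitors and activators.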
Hits are given with their value; . = inactive; ? = inconclusive; / = no result shown; [ ] = another dose, or the depositor's remark. An excerpt weighted towards active compounds, which were near 1.3% of everything screened. Unless noted, the call rests on the fitted dose curve; in most records, active means well fitted curve in the direction sought with a large enough effect; inconclusive means small, poorly fitted or top-dose-only effect, or another doubt; inactive means no such curve, though single readings can be large; an effect the other way counts as inactive or inconclusive.

SMILES | BRCA1 expr act | a7 integrin act | Anesthetic bind | IL2 activator | PKM2 activator
Cc1cccc(C(=O)O/N=C(\N)c2ccc(Cl)cc2)c1 | . | ? | . | . | /
c1ccc(CSc2n[nH]c(-c3ccco3)n2)cc1 | 11µM | . | . | . | .
CN(C)c1cc(N2CCOCC2)nc(C#N)n1 | . | / | / | / | /
O=[N+]([O-])c1ccc(-c2nn(-c3ccccc3)cc2/C=N/n2c(-c3ccncc3)n[nH]c2=S)cc1 | . | . | . | . | .
Cc1cc([N+](=O)[O-])ccc1NC(=O)c1cc2ccccc2o1 | 7.9µM | . | . | . | .
COc1ccc(NC(=O)Nc2ccccn2)cc1OC | 13µM | . | . | . | .
c1ccc(Nc2c(-c3c[nH]c4ccccc34)nc3ccccn23)cc1 | / | / | . | / | /
O=C(Nc1ccccc1)N1CCc2ccccc2C1 | ? | . | . | . | .
O=C(Nc1nnc2n1CCS2)c1ccc(F)cc1F | / | / | . | / | /
CN(C)c1ccc(/C=N\Nc2ccccn2)cc1 | ? | . | . | . | .
CC(C)CCNC(=O)c1ccc(-c2ccccc2)cc1 | / | / | . | / | .
CC(=O)c1ccc(NC(=O)CSc2nccn2Cc2ccco2)cc1 | / | / | . | / | /
C(/Oc1ccccc1)=C1\Nn2c(nnc2-c2cc(-c3ccccc3)n[nH]2)S1 | . | / | / | / | /
CCN(CC)c1ccc(/C=C(/C#N)c2nc3ccc(C)cc3[nH]2)c(OC(C)C)c1 | . | . | . | 218 | .
Cc1ccc(SC/C(O)=C(\C#N)c2nc3ccccc3n2C)cc1 | 13µM | . | . | . | .
N#Cc1ccc2sn(-c3ccccc3)c(=O)c2c1 | 11µM | . | / | . | /
O=C(Cc1cccs1)NCc1cccc(Cl)c1 | 12.6µM | . | . | . | /
Cn1c(C(=O)N2CCCc3ccccc32)cc2sccc21 | . | .[7.66 µM] | 13µM | . | .
O=C(CCCCCBr)N1CCC(CC2CC(c3ccc(Cl)cc3)=NO2)(C(=O)NCC2CCCCC2)CC1 (stereo not given) | . | . | . | 63.4 | .
c1ccc(-c2noc(-c3cccnc3NCc3ccco3)n2)cc1 | . | / | . | / | /
COc1ccc([C@]23Cc4cc(OC)c(OC)cc4C(O2)C2=C(CCCC2=O)O3)cc1 | / | / | ? | / | .[11.5 µM]
CCN(CC)CCCNc1ccc2ncn3c4ccc(O)cc4c(=O)c1c23 | . | . | / | 123.5 | /
CCCCCCCCCCCCCCCC[n+]1cccc(C(=O)N(CC)CC)c1 | . | . | 15.8µM | . | .
O=C(Cn1ncc2c3ccccc3n(Cc3ccccc3F)c2c1=O)N1CCN(c2ccccn2)CC1 | . | . | . | . | .
Clc1cccc(CNc2ccn3nc(-c4cccs4)cc3n2)c1 | 8.9µM | / | / | . | /
SMILES | BRCA1 expr act | a7 integrin act | Anesthetic bind | IL2 activator | PKM2 activator
CCOc1ccc(-c2cn3c(n2)sc2cc(C(=O)NCCCc4ccccc4)ccc23)cc1 | / | / | . | / | /
COc1ccc(-c2nnc(-c3cccs3)o2)cc1OC | 5.01µM | .[7.66 µM] | . | . | .
Cc1ccc(-c2csc3nc(-c4ccncc4)[nH]c(=O)c23)cc1 | . | . | . | . | .
O=C(NC(=S)Nc1cccnc1Cl)c1ccco1 | 10µM | . | . | . | .
CCC(=O)N1CCc2cc(Br)cc(S(=O)(=O)CCC(=O)Nc3ccc(C)c(C)c3)c21 | / | / | . | / | /
Cn1c2ccccc2c2ncn(CCC3=CCCCC3)c(=O)c21 | 10µM | . | . | . | .
O=C(CSCc1ccco1)N1CCc2ccccc21 | 2.5µM | . | ? | . | .
COc1ccc(C2=NCN(c3ccc(C)cc3)C(=S)N2)cc1 | 4µM | . | . | . | .
CCOC(=O)c1sc(N(Cc2ccccc2)C(=O)COC(=O)c2cnccn2)nc1C | . | . | . | . | .
Cc1ccc(NC(=O)Nc2ccc3c(c2)nc(C)n3C)cc1 | . | . | . | . | .
O=C(CSC1=Nc2ccccc2N=C(c2ccc(F)cc2)C1)NCc1ccccc1Cl | . | / | . | / | /
CCOC(=O)c1c(-c2ccco2)csc1NC(=O)CSc1nnc(N)s1 | . | . | ? | . | 13µM
NC(N)=NCCC[C@@H](N)C(=O)NCC(=O)N[C@@H](CC(=O)O)C(=O)N[C@@H](Cc1c[nH]c2ccccc12)C(=O)O | / | / | . | / | /
C=CC[C@@H]1C=C[C@@H](O/N=C\[C@@H](NS(=O)(=O)c2ccc(C)cc2)[C@H](C)/C=C\CC(=O)OC)[C@@H](CO)O1 | / | / | .[15.3 µM] | / | /
C=CCN(C(=O)C1=NN(C2CCS(=O)(=O)C2)C(=O)CC1)c1nc(-c2ccc([N+](=O)[O-])cc2)cs1 (stereo not given) | 5µM | . | . | . | .
Cc1ccc(-c2nc3ncccc3n2O)cc1 | . | . | . | . | /
O=c1[nH]c2ccccc2nc1/C=C(\O)c1cccs1 | . | . | . | 147.6 | .
CN(C)c1ccc(-c2nc3ccc(Cl)cn3c2Nc2ccc3c(c2)OCCO3)cc1 | 10µM | / | ? | / | /
O=C(CNS(=O)(=O)c1cccs1)N1CCN(c2ccccc2F)CC1 | . | . | . | . | .
Cn1ccsc1=NC(=O)c1ccc(Cl)cc1 | . | . | . | . | .
COC(=O)c1ccc(C(=O)Nc2ccc(C(C)C)cc2N)cc1 | 11µM | . | . | . | .
Cn1c(=O)oc2cc(S(=O)(=O)Nc3cccc(F)c3)ccc21 | . | . | . | . | 12.6µM
C/C(N)=C(/C#N)C(=O)CSc1ccc2c(c1)OCCO2 | ? | . | . | . | 14.1µM
CC(=O)c1cnc2c(-c3ccc(Cl)cc3)cnn2c1C | 3.5µM | . | . | . | .
Cc1cccnc1Nc1nc(-c2ccc(O)cc2)cs1 | 4.47µM | . | ? | . | .
SMILES | BRCA1 expr act | a7 integrin act | Anesthetic bind | IL2 activator | PKM2 activator
O=C(Cc1cccs1)NCc1cccc(CNC(=O)Cc2cccs2)c1 | . | . | . | . | ?
CN(CC(=O)Nc1ccccc1Cl)S(=O)(=O)c1ccc(C(=O)N2CCOCC2)s1 | . | / | . | / | /
O=C(COC(=O)c1ccc(O)cc1)Nc1ccc2c(c1)OCCO2 | ? | . | / | . | /
O=C(CNC(=O)c1ccc(Cl)cc1Cl)OCC(=O)c1ccc2c(c1)OCCO2 | . | . | 14.1µM | . | .
COc1ccc(-c2nc(-c3ccccc3OC)no2)cc1OC | 10µM | . | ? | . | .
CC1(C)OB(c2cnc(C#N)nc2)OC1(C)C | . | / | / | / | /
Cc1nc(C)c(-c2csc(Nc3ccc(S(N)(=O)=O)cc3)n2)s1 | . | . | . | . | .
CCN(CC)C(=O)Cn1c(=O)n(CCc2ccccc2)c(=O)c2ccccc21 | . | / | . | / | /
Cc1ccc(SC[C@H](CC(C)C)N2CCN(C)CCC2=O)cc1 | ? | . | . | . | .
Cc1ccc(NC(=O)CSc2nccn2Cc2ccccc2)cc1C | 8.91µM | . | ? | . | .
CCC(=O)N1CCn2c1nc1ccccc12 | . | . | . | . | .
O=c1oc2cc(O)ccc2cc1-c1ccccc1 | 10µM | . | . | . | .[0.46 µM]
